Several values for one entry are separate records, joined by “and”; a condition that tells them apart may be missing. Equal entries are not always repeated. Activity calls are given as the source filed them. Rule for the calls: active = hit-call score of the fitted dose curve at least 0.9, where 1 is the maximum; inactive = score below 0.9.

The nature of the assay: BSK_SAg_PBMCCytotoxicity: PBMC Cytotoxicity Assessment in the BioMAP Diversity Plus: SAg Assay (AID 2283093).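 For AC50: PBMC superantigen activated with SEB plus TSST-1 one hour after compound addition.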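 Note: PBMC viability measured as Alamar Blue reduction fluorescence at 546/580 nm; fitted both ways against DMSO so a hit may be loss or gain of signal.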 The following applies: primary human HUVEC with PBMC. The procedure, abridged: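 Alamar Blue reduction (6 h, ex/em 546/580 nm) read after 90 h culture of PBMC pre-dosed 1 h then stimulated with SEB plus TSST-1, 20 ng/mL each. Gain or loss of signal fitted relative to DMSO.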
In the case of `CCCCCCCCCCCCOS(=O)(=O)O`, the outcome was inactive.
`CC(C)(C)c1ccc(O)c(O)c1`: the AC50 was 3.06 µM (active).
`O=C(O)CCC(F)(F)C(F)(F)C(F)(F)C(F)(F)C(F)(F)F`: the outcome was inactive.
For `O=C(NCc1ncc(C(F)(F)F)cc1Cl)c1c(Cl)cccc1Cl`, the result was inactive.
Take `O=C(NO)c1ccccc1`: the outcome was inactive.
Regarding `Clc1ccc(Nc2nnc(Cc3ccncc3)c3ccccc23)cc1`, the result was inactive.
Still for that read-out and setting: the result for `CCCCC=O` reads “inactive”; that for `Oc1ccc(Cc2ccccc2O)cc1`, “inactive”; that for `O=C1OC2(c3ccccc31)c1cc(I)c(O)c(I)c1Oc1c2cc(I)c(O)c1I`, “inactive”.
For the compound `C=COC(=O)C(C)(C)CCCCCC`, the AC50 was 36.8 µM (active).
Take `NC(=NCCCCCCN=C(N)/N=C(\N)Nc1ccc(Cl)cc1)/N=C(\N)Nc1ccc(Cl)cc1`: the AC50 is 7.06 µM (active).
As to `C=CC(=O)OCCC(F)(F)C(F)(F)C(F)(F)C(F)(F)C(F)(F)C(F)(F)C(F)(F)C(F)(F)F`, the result was inactive.
Turning to `CCCCCCCCCCCC`, the result was inactive.
In the case of `Oc1c(Cl)cc(Cl)cc1Sc1cc(Cl)cc(Cl)c1O`, the AC50 was 29.1 µM (active) and 30 µM (active).
For `COc1cc(OC)nc(NC(=O)NS(=O)(=O)Nc2ccccc2C(=O)N(C)C)n1`, the result was inactive.
Turning to `O=C(O)C(F)(F)OC(F)(F)C(F)(F)OC(F)(F)C(F)(F)OC(F)(F)C(F)(F)C(F)(F)C(F)(F)F`, the AC50 is 44.5 µM (active) and 45.8 µM (active).
Take `Cc1cccc2c1ccc1ccccc12`: the result was inactive.
With `COc1cccc(O)c1`, the result was inactive.
The same measure, in the same setting: the result for `C=CC(=C)CC/C=C(\C)CCC=C(C)C` reads “inactive”; that for `O=C(c1ccccc1)c1ccccc1`, “inactive”.
With `Cc1[nH]nc2c1N=C(c1ccccc1Cl)c1cc([N+](=O)[O-])ccc1N2`, the result was inactive.
Regarding `CC[N+](CC)(CC)Cc1ccccc1`, the result was inactive.
On to `C=CC(C)(CCC=C(C)C)OC(C)=O` (centres undefined), for which the outcome was inactive.
On the same count and under the same terms, the entry for `COC1=CC(=O)C[C@@H](C)[C@]12Oc1c(Cl)c(OC)cc(OC)c1C2=O` is “inactive”.
For `CCCCC(CC)C(=O)OCCOCCOCCOCCOC(=O)C(CC)CCCC` (centres undefined), the result was inactive.
As for `N=C(N)c1ccc(OCCCCCOc2ccc(C(=N)N)cc2)cc1`, the outcome was inactive.
Regarding `O=C1NS(=O)(=O)c2ccccc21`, the outcome was inactive.
With `COCN(COC)c1nc(N(COC)COC)nc(N(COC)COC)n1`, the outcome was inactive.
Regarding `Cc1ccc(N=Nc2c(O)ccc3ccccc23)c(C)c1`, the AC50 was 4.15 µM (active).

Usually AC50 stands for the concentration at which the activity in the assay is half-maximal.

The values above are taken from PubChem BioAssay (EPA / NIEHS).
